Common to all, as to format: functional
Assay [1] relates to Plasmodium falciparum. Description: GSK_TCMDC: Inhibition of Plasmodium falciparum 3D7 in whole red blood cells, using parasite LDH activity as an index of growth. Test compounds present at 2uM.
Assay [2] deals with Plasmodium falciparum. Nature of the assay: GSK_TCMDC: Inhibition of Plasmodium falciparum Dd2 in whole red blood cells, using parasite LDH activity as an index of growth. Test compounds present at 2uM.
The subject of assay [3] is HepG2. Nature of the assay: GSK_TCMDC: Percent inhibition of human HepG2 cell line. Test compounds present at 10uM.

In general, Inhibition refers to the relative decrease from the control value, in per cent. High values mean strong suppression, low ones little suppression.

For the compound `Cc1cccc2nc(-c3ccc(-c4ccc(NC(=O)C(C)CN(C)C)cc4)cc3)[nH]c12` (stereo unspecified), the Inhibition in assay [1] was determined as 99%; in assay [2] it was 99%; in assay [3], 18%.
Consider `O=S(=O)(Nc1cccc(CCN2CCC(N3CCCCC3)CC2)c1)c1ccc2c(c1)OCCO2`, for which the Inhibition in assay [1] is 91%; in assay [2], 5%; in assay [3], 8%.
`Clc1ncnc2ncn(Cc3cccc(Br)c3)c12`: the figures for the Inhibition in assay [1], in assay [2] and in assay [3] were 91%, 56% and 0%, respectively.
As for `Cc1cc(C(F)(F)F)nn1-c1ccc(NC(=O)c2ccco2)cc1`, the Inhibition is recorded as 94% in assay [1], 93% in assay [2] and 14% in assay [3].
For `O=C(NC1CCCCC1)c1csc(C2CCCN(C(=O)c3ccc(O)c(-c4cccc(C(F)(F)F)c4)c3)C2)n1` (stereo unspecified) the same measures were 96%, 85% and 8%.
For `NC(=O)c1ccc(C(=O)Nc2cccc(-c3csc(-c4nc5ccccc5[nH]4)c3)c2)cc1`, the results for the Inhibition in assay [1], in assay [2] and in assay [3] were 100%, 35% and 14%, respectively.
For `COc1ccc(Nc2nc(NC3CCN(C)CC3)cc(-c3ccc(OC)cc3)n2)cc1` the same measures were 100%, 51% and 62%.
`CN1CCN(CCCN(Cc2ccc(-c3cccc(CNC4CCCC4)c3)cc2)C(=O)/C=C/c2ccccc2)CC1.O=C(O)C(F)(F)F`: the Inhibition in assay [1] is recorded as 100%; in assay [2], 87%; in assay [3], 36%.
As for `Nc1ncc(-c2ccsc2)c2ccc(-c3ccc4cn[nH]c4c3)cc12`, the Inhibition in assay [1] is given as 95%; in assay [2] it was 41%; in assay [3], 18%.
Turning to `Cl.O=C(Nc1cc(Cl)cc(Cl)c1)c1cnn(-c2ccc(F)cc2)c1C1CCNCC1`, the Inhibition in assay [1] is reported as 90%; in assay [2], 0%; in assay [3] it was 13%.
Regarding `CCOc1cc(C(=O)NC2CC(C)(C)NC(C)(C)C2)ccc1-c1nc2cc(Cl)ccc2[nH]1`, the Inhibition in assay [1] amounted to 100%; in assay [2] it was 64%; in assay [3], 46%.
As for `CN1CCN(c2cc3c(cc2Cl)CCN3C(=O)Cc2ccc(Cl)c(NC(=O)Nc3cccc([N+](=O)[O-])c3)c2)CC1`, the Inhibition is given as 99% in assay [1], 51% in assay [2] and 0% in assay [3].
Take `Cc1cccc2nc(-c3ccc(-c4ccc(CN5CCN(CCN6CCOCC6)CC5)cc4)cc3)[nH]c12.O=C(O)C(F)(F)F`: the Inhibition in assay [1] is listed as 98%; in assay [2] it was 74%; in assay [3], 49%.
`Cc1ccc(NC(=O)Nc2ccc(Cl)c(C(F)(F)F)c2)cc1-c1ccc(C(=O)Nc2ccncc2)cc1`: the Inhibition in assay [1] came out at 99%; in assay [2] it was 99%; in assay [3], 77%.
For the compound `CC1CN(Cc2csc(Nc3ccccc3)n2)CC(C)O1` (stereo unspecified), the values for the Inhibition in assay [1], in assay [2] and in assay [3] were 91%, 81% and 4%, respectively.
With `Cc1cc2c3c(N)nc(N)nc3ccc2n1C(C)C`, the Inhibition in assay [1] is reported as 93%; in assay [2] it was 0%; in assay [3], 70%.
`N#Cc1ccc(N[C@@H](CC2CCCCC2)C(=O)NCc2cc(F)c(F)cc2F)c2ccccc12.O=C(O)C(F)(F)F`: the Inhibition in assay [1] is 94%; in assay [2] it was 39%; in assay [3], 12%.
In the case of `C(=N\Nc1nccc2sc(-c3ccccc3)cc12)/c1cccnc1`, the results for the Inhibition in assay [1], in assay [2] and in assay [3] were 97%, 10% and 0%, respectively.
Consider `O=C(NCCN1CCCC1)c1ccc(-c2ccc(-c3nc4ccccc4[nH]3)s2)cc1`, for which the values for the Inhibition in assay [1], in assay [2] and in assay [3] were 92%, 3% and 22%, respectively.
Turning to `O=c1cc(NCCCNCc2cc(Cl)cc(Cl)c2OCc2ccccc2)[nH]c2ccccc12`, the values for the Inhibition in assay [1], in assay [2] and in assay [3] were 91%, 50% and 0%, respectively.
For `COc1ccccc1C1CC(c2ccc(C)cc2)=NN1C(=O)c1ccccc1` (stereo unspecified) the same measures were 98%, 45% and 37%.
For `N=C(N)NC(=O)Nc1cc(Cl)c(Br)c(Cl)c1`, the Inhibition is on record as 100% in assay [1], 100% in assay [2] and 6% in assay [3].
On to `O=C(Nc1ccc(F)c(C(F)(F)F)c1)N[C@H]1CCN(CCCCCNC(=O)C2CC2c2ccc(Cl)c(Cl)c2)C1` (stereo partly specified), for which the Inhibition in assay [1] worked out at 90%; in assay [2], 0%; in assay [3], 46%.
The matching figures for `CCCCCCCCc1c(C)[nH]c(C)c(Cl)c1=O`: 96%, 95% and 0%.
As for `Cl.Cl.N=C(N)c1cccc(-c2cc(-c3cccc(C(=N)N)c3)on2)c1`, the Inhibition in assay [1] is on record as 96%; in assay [2], 78%; in assay [3], 8%.
Consider `O=C(Nc1ccc2[nH]c(-c3ccc4nc(NC(=O)C5CCCCC5)sc4c3)nc2c1)C1CCCCC1`, for which the Inhibition amounted to 100% in assay [1], 68% in assay [2] and 84% in assay [3].
Regarding `O=C(NCc1ccc(Cl)c(Cl)c1)c1ccc(C2CCN(Cc3ccc4[nH]cnc4c3)CC2)cc1`, the Inhibition in assay [1] came to 100%; in assay [2] it was 31%; in assay [3], 1%.
As to `CCOc1ccc(NC(C)=O)c(O)c1`, the figures for the Inhibition in assay [1], in assay [2] and in assay [3] were 96%, 0% and 6%, respectively.
On to `CC(C)CCC[C@@H]([C@@H](CC1CCCCC1)C(=O)N[C@@H](CCCCNC(=O)OCc1ccccc1)C(=O)Nc1nccs1)N(O)C=O`, for which the Inhibition in assay [1] worked out at 98%; in assay [2] it was 90%; in assay [3] it was 0%.
On to `COc1ccc2nc(C)cc(NCc3ccc4ccccc4c3)c2c1.Cl`, for which the Inhibition in assay [1] is 100%; in assay [2], 75%; in assay [3] it was 21%.
Turning to `COc1ccc2ncc(F)c(CCN3C[C@H](CNCc4cc(C#N)c5c(c4)OCCO5)[C@H](O)C3)c2n1.Cl`, the Inhibition was 100% in assay [1], 64% in assay [2] and 7% in assay [3].
As for `Cc1cc(N)c2cc(NC(=O)c3cccc4ccccc34)ccc2n1.Cl`, the figures for the Inhibition in assay [1], in assay [2] and in assay [3] were 98%, 13% and 18%, respectively.

The record behind these values is ChEMBL document CHEMBL1157539, “Thousands of chemical starting points for antimalarial lead identification” (Nature, 2010).
